This is an account of results in PubChem BioAssay (EPA / NIEHS).

SMILES strings stand for the structures. Records with an inconclusive call do not appear. Calls of active or inactive are those of the source. Rule for the calls, unless noted: active = hit-call score of the fitted dose curve at least 0.9, where 1 is the maximum; inactive = score below 0.9.

In assay [1] the target is Estrogen receptor (Homo sapiens) + Estrogen receptor beta (Homo sapiens) (UniProt P03372+Q92731). Description: OT_ER_ERaERb_1440: Odyssey Thera (OT) 24-hour HEK293T Protein-Complementation Assay for Estrogen Receptor-alpha/-beta Homodimer (AID 2283356; active = hit-call score of the fitted dose curve at least 0.9, where 1 is the maximum;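 note: heteromer of ER alpha and ER beta binding domains; hits raise reporter fluorescence and both agonists and antagonists give an increase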). An outline of the steps:
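HEK293T cells stably expressing a PCA pair of ERα LBD (aa 310-547) and ERβ LBD (aa 263-489) were dosed for 24 h. Fluorescence intensity increase versus DMSO vehicle was fitted as gain-of-signal.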

Assay [2] has as its target Nuclear receptor subfamily 1 group I member 2 (Homo sapiens) (UniProt O75469). Description: NVS_NR_hPXR: NovaScreen (NVS) Nuclear Receptor Binding Assay for human Pregnane X Receptor (PXR) (AID 2283365; active = hit-call score of the fitted dose curve at least 0.9, where 1 is the maximum;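 note: a drop in FRET signal versus DMSO baseline means the compound binds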). The procedure, abridged:
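Cell-free binding assay with extracted human PXR protein, read by TR-FRET 2 h after dosing; loss of signal relative to DMSO baseline indicates binding. Primary screen at 25 uM in duplicate, actives retested in concentration series.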

Assay [3] is described as follows: IUF_NPC1b_proliferation_BrdU_72hr: Leibniz Research Institute for Environmental Medicine (IUF) 72-hour Neural Progenitor Cell Bromodeoxyuridine (BrdU) Proliferation Assay (NPC1b) (AID 2284207). The procedure, abridged:
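Human fetal cortex-derived (GW 16-19) neural progenitor spheres, 0.25-0.35 mm, one per well in EGF/FGF proliferation medium, exposed to compound for 72 h at 37C, pH 7.2-7.6. BrdU incorporation over the final 16 h read by luminescence ELISA, relative to DMSO.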

Assay [4] can be described thus: IUF_NPC1a_proliferation_area_72hr: Leibniz Research Institute for Environmental Medicine (IUF) 72-hour Neural Progenitor Cell Proliferation Area Assay (NPC1a) (AID 2284208). An outline of the steps: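 Read-out: increase in sphere area over 72 h by automated phase-contrast imaging, fitted in positive direction versus DMSO baseline. One hNPC sphere (0.25-0.35 mm) per well in EGF/FGF medium; growth-factor withdrawal served as positive control.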

Assay [5] in a line: IUF_NPC1_viability_72hr: Viability Assessment at 72 hours in the Leibniz Research Institute for Environmental Medicine (IUF) Neural Progenitor Cell Proliferation Assay (NPC1) (AID 2284209). The procedure, abridged: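 Spheres of primary human neural progenitors were plated singly in proliferation medium and treated for 72 h. Mitochondrial reduction of resazurin was then measured by fluorescence and analysed against DMSO controls.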

A short description of assay [6]: IUF_NPC2c_oligodendrocyte_migration_120hr: Leibniz Research Institute for Environmental Medicine (IUF) 120-hour Neural Progenitor Cell Migration Assay for Oligodendrocyte Migration (NPC2c) (AID 2284297).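 Note: O4-positive oligodendrocyte migration distance divided by radial glia migration distance.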 The procedure, abridged:
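Human fetal cortex-derived neural progenitor spheres (0.3 mm) were plated on poly-D-lysine/laminin in N2 differentiation medium and exposed to 7 concentrations for 120 h, with half-medium renewal at day 3. Oligodendrocyte migration distance was normalized to radial glia migration, relative to DMSO.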

The nature of assay [7]: CCTE_Shafer_MEA_dev_per_burst_spike_percent: CCTE's Neural Network Formation Assay for Percent of Spikes in a Burst, Shafer Lab (AID 2284032).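 Note: fitted as a decrease in burst spike percentage below DMSO baseline.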 An outline of the steps:
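Value is trapezoidal AUC over recordings on days 5, 7, 9 and 12 of the well-mean fraction of spikes falling in single-electrode bursts; rat cortical cultures exposed continuously from plating, treatment renewed DIV 5 and 9, fitted downward against DMSO.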

A short description of assay [8]: CCTE_Shafer_MEA_dev_burst_rate: CCTE's Neural Network Formation Assay for Burst Rate, Shafer Lab (AID 2284042).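 Note: potency for loss of burst rate below DMSO control.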 An outline of the steps:
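Developmental network assay measuring how 12-day exposure of rat cortical neuron cultures alters bursting on extracellular MEA recordings. Values are AUC of well-mean burst rate across four recording days, relative to DMSO vehicle.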

Assay [9] is described as follows: CCTE_Shafer_MEA_dev_bursting_electrodes_number: CCTE's Neural Network Formation Assay for Number of Bursting Electrodes, Shafer Lab (AID 2284043; active = hit-call score of the fitted dose curve at least 0.9, where 1 is the maximum;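 note: potency is for loss of bursting electrodes relative to DMSO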). An outline of the steps:
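Number of electrodes reaching ≥1 burst every 2 min was recorded at DIV 5, 7, 9 and 12 and collapsed as trapezoidal area under the curve. Cultures were rat cortical neurons on MEA plates, dosed continuously from plating with medium and treatment refreshed on DIV 5 and 9.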

A short description of assay [10]: CCTE_Shafer_MEA_dev_per_burst_interspike_interval: CCTE's Neural Network Formation Assay for Burst Interspike Interval, Shafer Lab (AID 2284044).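 Note: potency for a decrease of within-burst interspike interval below DMSO level.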 An outline of the steps: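 Rat cortical primary cultures, 16 electrodes/well; compound from plating, renewed with full media change DIV 5 and 9. Spikes via adaptive detector; per-burst ISI well-mean over active bursting electrodes; AUC of DIV 5/7/9/12 recordings; loss-direction fit vs DMSO.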

A short description of assay [11]: CCTE_Shafer_MEA_dev_burst_duration_mean: CCTE's Neural Network Formation Assay for Mean Burst Duration, Shafer Lab (AID 2284045).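 Note: curve fitted for loss meaning shorter burst duration than DMSO.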 The procedure, abridged: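 Mean single-electrode burst duration (first to last spike), averaged over bursting electrodes per well, then integrated as area-under-curve across recordings at days 5, 7, 9 and 12. Rat cortical cultures on MEAs, compound present from plating, refreshed at feeds.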

Assay [12] in a line: CCTE_Shafer_MEA_dev_interburst_interval_mean: CCTE's Neural Network Formation Assay for Mean Interburst Interval, Shafer Lab (AID 2284046).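 Note: well-mean interburst interval of bursting electrodes as AUC over four recording days; curve fitted for decrease in interburst interval relative to DMSO.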 An outline of the steps:
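Network formation assay in primary rat cortical cultures, exposed from DIV 0 to 12. Mean interburst interval per well, integrated as AUC over four recordings.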

Assay [13] is described as follows: CCTE_Shafer_MEA_dev_inter_network_spike_interval_mean: CCTE's Neural Network Formation Assay for Mean Inter-network Spike Interval, Shafer Lab (AID 2284047).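 Note: potency for a decrease in mean inter-network spike interval below DMSO.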 An outline of the steps: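 Compound was given at plating to primary rat cortical neurons and renewed with full medium changes on DIV 5 and 9. Extracellular activity was recorded on days 5, 7, 9, 12; AUC values were fitted for loss relative to DMSO control.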

Assay [14] is described as follows: CCTE_Shafer_MEA_dev_network_spike_number: CCTE's Neural Network Formation Assay for Number of Network Spikes, Shafer Lab (AID 2284048).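 For AC50: fit as a loss of signal meaning fewer network spikes than DMSO.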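 Note: synchronized bursts across electrodes counted on days 5 7 9 12 and integrated as AUC.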 The procedure, abridged:
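Number of network spikes (coordinated firing across electrodes) recorded on days 5, 7, 9 and 12 and summarised as area under the curve. Rat cortical cultures on MEA, continuous compound exposure with full medium/treatment exchange at DIV 5 and 9.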

The nature of assay [15]: CCTE_Shafer_MEA_dev_network_spike_peak: CCTE's Neural Network Formation Assay for Mean Number of Electrodes in Network Spike, Shafer Lab (AID 2284049).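 Note: fitted for loss of signal meaning fewer electrodes in network spikes than DMSO.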 The procedure, abridged: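 Rat cortical primary culture, 1.5 x 10^5 cells/well, 48-well MEA (16 electrodes/well). Dosing day 0 through DIV 12, full media/compound exchange DIV 5, 9. AxIS adaptive spike detection; AUC over days 5/7/9/12; loss-of-signal vs DMSO.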

Assay [16] is described as follows: CCTE_Shafer_MEA_dev_network_spike_duration_std: CCTE's Neural Network Formation Assay for Standard Deviation of Network Spike Duration, Shafer Lab (AID 2284052).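 Note: hits are decreases in network spike duration SD versus DMSO vehicle.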 The procedure, abridged: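 Developing networks of rat cortical neurons were exposed over twelve days in vitro on 48-well MEA plates. Trapezoidal AUC of recordings (DIV 5–12) was analysed for signal loss relative to DMSO vehicle.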

Assay [17] in a line: CCTE_Shafer_MEA_dev_per_network_spike_spike_number_mean: CCTE's Neural Network Formation Assay for Mean Number of Spikes in a Network Spike, Shafer Lab (AID 2284053). The procedure, abridged:
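First, rat cortical cells (1.5 x 10^5/well) were seeded onto MEA wells; second, dosing began at plating and was refreshed on DIV 5 and 9; finally, network-spike spike counts across DIV 5–12 were summarized as AUC.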

The nature of assay [18]: CCTE_Shafer_MEA_dev_per_network_spike_spike_percent: CCTE's Neural Network Formation Assay for Percent of Spikes in a Network Spike, Shafer Lab (AID 2284054). The procedure, abridged: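 Metric: fraction of spikes falling in a 0.05 s window at network-spike peaks. Recordings were made on days 5, 7, 9 and 12 and collapsed by trapezoidal AUC. Cultures were rat cortical neurons on MEA plates, dosed continuously from plating, re-dosed at media changes.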

Assay [19] is described as follows: CCTE_Shafer_MEA_dev_AB: CCTE's Alamar Blue Assay for Cytotoxicity in the Neural Network Formation Assay, Shafer Lab (AID 2284083; active = hit-call score of the fitted dose curve at least 0.9, where 1 is the maximum;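 note: resazurin reduction fluorescence as viability of cultured neurons; twelve days of exposure from plating with re-dosing on DIV 5 and 9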). The procedure, abridged:
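Cytotoxicity companion to the developmental MEA: primary rat cortical neurons, 12-day exposure starting day 0, compound refreshed DIV 5 and 9; resazurin fluorescence, fitted against DMSO vehicle.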
For orientation: The colour change of resazurin is a common sign of viable cells or microbes.

The nature of assay [20]: CCTE_Shafer_MEA_dev_mutual_information_norm: CCTE's Neural Network Formation Assay for Mutual Information Normalization, Shafer Lab (AID 2284091).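 Note: mutual information between electrodes summarised as area under curve across four recording days; potency is for a decrease in mutual information relative to DMSO.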 The procedure, abridged: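 Shared information across electrodes, tracked on days 5, 7, 9 and 12 of network development and collapsed as trapezoidal area under the curve. Rat cortical cultures were treated continuously from plating, with treatment renewed at feeds on DIV 5 and 9; DMSO baseline, negative-direction fit.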

Chain of Nuclear receptor subfamily 1 group I member 2 (Homo sapiens) (O75469 whole entry, looked up): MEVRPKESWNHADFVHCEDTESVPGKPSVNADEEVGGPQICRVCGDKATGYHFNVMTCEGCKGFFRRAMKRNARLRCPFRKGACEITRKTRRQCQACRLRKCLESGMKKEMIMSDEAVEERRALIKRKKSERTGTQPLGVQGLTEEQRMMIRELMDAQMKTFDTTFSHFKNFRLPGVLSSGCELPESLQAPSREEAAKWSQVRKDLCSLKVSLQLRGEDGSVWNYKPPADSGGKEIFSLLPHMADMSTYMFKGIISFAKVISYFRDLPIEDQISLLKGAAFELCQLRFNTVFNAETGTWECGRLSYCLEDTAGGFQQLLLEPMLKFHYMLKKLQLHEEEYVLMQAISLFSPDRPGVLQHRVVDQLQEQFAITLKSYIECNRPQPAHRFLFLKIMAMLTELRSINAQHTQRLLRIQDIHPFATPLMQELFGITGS
Chain of Estrogen receptor (Homo sapiens) + Estrogen receptor beta (Homo sapiens) (P03372 whole entry, looked up, the tested form may be a part): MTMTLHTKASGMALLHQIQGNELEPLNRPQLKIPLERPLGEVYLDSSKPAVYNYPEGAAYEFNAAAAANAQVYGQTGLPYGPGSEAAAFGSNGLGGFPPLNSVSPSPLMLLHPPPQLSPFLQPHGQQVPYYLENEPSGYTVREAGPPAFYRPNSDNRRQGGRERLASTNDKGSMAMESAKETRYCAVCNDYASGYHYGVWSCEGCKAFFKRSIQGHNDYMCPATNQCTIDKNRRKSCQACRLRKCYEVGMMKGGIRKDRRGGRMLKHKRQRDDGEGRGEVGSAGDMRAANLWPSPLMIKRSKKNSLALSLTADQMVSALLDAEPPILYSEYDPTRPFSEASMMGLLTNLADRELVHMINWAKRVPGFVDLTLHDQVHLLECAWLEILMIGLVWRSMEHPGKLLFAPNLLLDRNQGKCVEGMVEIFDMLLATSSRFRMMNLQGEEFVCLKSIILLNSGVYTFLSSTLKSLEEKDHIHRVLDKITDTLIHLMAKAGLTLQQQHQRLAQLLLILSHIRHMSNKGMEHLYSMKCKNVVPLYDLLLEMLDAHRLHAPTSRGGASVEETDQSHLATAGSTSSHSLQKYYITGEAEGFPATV
Chain of Estrogen receptor (Homo sapiens) + Estrogen receptor beta (Homo sapiens) (Q92731 whole entry, looked up, the tested form may be a part): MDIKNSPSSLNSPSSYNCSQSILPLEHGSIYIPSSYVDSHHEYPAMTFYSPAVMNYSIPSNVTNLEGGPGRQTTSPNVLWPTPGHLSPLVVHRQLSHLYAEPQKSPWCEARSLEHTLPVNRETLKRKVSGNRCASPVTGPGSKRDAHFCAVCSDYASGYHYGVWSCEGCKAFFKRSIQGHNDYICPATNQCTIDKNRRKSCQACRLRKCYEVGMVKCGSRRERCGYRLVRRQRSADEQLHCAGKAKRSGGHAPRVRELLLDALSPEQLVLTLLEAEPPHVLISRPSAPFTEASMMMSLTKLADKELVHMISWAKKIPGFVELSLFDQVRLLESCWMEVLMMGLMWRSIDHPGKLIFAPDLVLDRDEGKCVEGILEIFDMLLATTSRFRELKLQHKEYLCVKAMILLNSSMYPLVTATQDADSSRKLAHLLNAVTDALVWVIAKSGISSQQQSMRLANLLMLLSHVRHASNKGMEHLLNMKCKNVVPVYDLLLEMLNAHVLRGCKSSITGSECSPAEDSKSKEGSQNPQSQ

`CCOC(=O)c1ccccc1`: the result in assay [1] and in [2] was inactive.
As usually defined, the AC50 is the midpoint of the concentration-response curve, whichever way the signal moves. Regarding `Oc1cccc2ccccc12`, the outcome in [3], in assay [4] and in [6] was inactive. Further, the half-maximal activity concentration (AC50) in assay [5] was 2440 nM (active).
Regarding `COc1ccc2cc3[n+](cc2c1OC)CCc1cc2c(cc1-3)OCO2`, the AC50 in assay [7] was 145 nM (active); in [8] it was 92.8 nM (active); in assay [9], 130 nM (active); in [10], 381 nM (active); in assay [11] it was 291 nM (active); in [12] it was 287 nM (active). In addition, the AC50 in assay [13] was 236 nM (active); in assay [14], 79.8 nM (active); in [15], 156 nM (active); in assay [16], 97.4 nM (active); in assay [17], 109 nM (active); in assay [18] it was 117 nM (active). The AC50 was 450 nM (active) in assay [19] and 92.6 nM (active) in assay [20].
For `CNCCC(Oc1ccc(C(F)(F)F)cc1)c1ccccc1` (centres undefined), the concentration at half-maximal activity (AC50) is 4190 nM (active) in assay [7]; 2770 nM (active) in assay [8]; 1790 nM (active) in assay [9]; 3140 nM (active) in [10]; 2810 nM (active) in [11]; 4180 nM (active) in [12]. Also, the AC50 is 1400 nM (active) in [13]; 2800 nM (active) in assay [15]; 2010 nM (active) in assay [16]; 1070 nM (active) in assay [17]; 7650 nM (active) in assay [18]; 5000 nM (active) in assay [19]. Moreover, the AC50 in assay [20] was 2580 nM (active). For the same compound, the result in assay [14] was inactive.
